Records with an inconclusive call do not appear. Unmarked numbers belong to inactive results. The source made the active and inactive calls. Calls follow the shape of the full dose curve; tested in HEK293 reporter line.
% is scaled to controls: 0 for no effect and ±100 for the full control effect; potency is read from the fitted curve at half-maximal effect.

This assay can be described thus: qHTS for Inhibitors of the Functional Ribonucleoprotein Complex (vRNP) of Lassa (LASV) Arenavirus: LASV Primary Screen - GLuc reporter signal (AID 1347082). Also: nearly all actives have a fitted effect of over 60% in size. The note with it: LASV minigenome vRNP, Gaussia luciferase reporter; series mostly up to 57.5 µM; activity change, negative = inhibition: at the top concentration. A general note: qHTS replaces the single test concentration by a dilution series.
Turning to `Cc1ccc2nc(N)[nH]c(=O)c2c1Sc1ccncc1`, the “activity change, negative = inhibition” value is -27.7%. Take `O=C1N(c2ccccc2)c2ccccc2C1(Cc1ccncc1)Cc1ccncc1`: the Potency result is “inactive”.

In the case of `CCCS(=O)c1ccc2nc(NC(=O)OC)[nH]c2c1` (configuration not stated), the Potency entry was “inactive”.

For `CCCCCCCCCCCCCCCC[N+](C)(C)Cc1ccccc1`, the “activity change, negative = inhibition” value was -35.6%. On the same count and under the same terms, then `COc1cc(O)c(C(=O)c2ccccc2)cc1S(=O)(=O)O`, with -33.5%; and `O=S(=O)(O)NC1CCCCC1`, with -35.4%. In the case of `COc1ccc2cc3[n+](cc2c1OC)CCc1cc2c(cc1-3)OCO2`, the Potency is 27.3 µM (active). For the compound `C#C[C@]1(O)CC[C@H]2[C@@H]3CCc4cc(O)ccc4[C@H]3CC[C@@]21C`, the “activity change, negative = inhibition” value was -13%.

Take `CCC(=O)O[C@]1(C(=O)CCl)[C@@H](C)C[C@H]2[C@@H]3CCC4=CC(=O)C=C[C@]4(C)[C@@]3(F)[C@@H](O)C[C@@]21C`: the Potency entry was “inactive”.

For `O=c1[nH]c(=O)n([C@H]2C[C@H](O)[C@@H](CO)O2)cc1C(F)(F)F`, the “activity change, negative = inhibition” value is 12.6%. For `Clc1ccc(Nc2nnc(Cc3ccncc3)c3ccccc23)cc1`, the “activity change, negative = inhibition” value was -29.4%. On to `O=C(Nc1ccc([N+](=O)[O-])cc1Cl)c1cc(Cl)ccc1O`, for which the “activity change, negative = inhibition” value is -25.1% [at 24.7 µM]. The same measure, in the same setting: under `CCCSS/C(CCO)=C(\C)N(C=O)Cc1cnc(C)nc1N` stands 3.32%; under `CN1CCC(Nc2ncc3ncnc(Nc4ccc(F)c(Cl)c4)c3n2)CC1`, 2.55%. `CN(C)CCN(Cc1ccc(Cl)cc1)c1ccccn1`: the “activity change, negative = inhibition” value was -11.5%. On the same count and under the same terms, under `C[C@]12Cc3nonc3C[C@@H]1CC[C@@H]1[C@@H]2CC[C@@]2(C)[C@H]1CC[C@]2(C)O` stands -36.7%. Take `CCN(CC)CCOc1ccc(C(O)(Cc2ccc(Cl)cc2)c2ccc(C)cc2)cc1` (configuration not stated): the “activity change, negative = inhibition” value is -12.4%.
